Test results reported in PubChem BioAssay (NCI).
This is part of a sample that, as a whole, favours compounds with a hit. Of some 79,000 tested, about 15% had one in any assay. Active and inactive are the calls of the source. Cut-off read from the data, not from the text of the source: active = growth inhibition above about 70%; inactive = the rest.

What was measured:
[1] = NCI Yeast Anticancer Drug Screen. Data for the rad52 strain (AID 147);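 note: 0% = growth of vehicle-treated control cultures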; settings: S. cerevisiae rad52 mutant growth inhibition, active compounds read high
Method in brief: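 The repair-mutant yeast strain was incubated with compounds, then growth was read and inhibition derived relative to vehicle.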

[2] = NCI Yeast Anticancer Drug Screen. Data for the wt1 strain (AID 149);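 note: 0% = growth of vehicle-treated wt1 cultures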; settings: S. cerevisiae wt1 strain (SPY 50644) growth inhibition, active compounds read high
Method in brief: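 Measured: growth of wt1 yeast under compound versus vehicle treatment, reported as inhibition.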

[3] = NCI Yeast Anticancer Drug Screen. Data for the rad50EPP+ strain (AID 151);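 note: 0% = growth of vehicle-treated control cultures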; settings: S. cerevisiae rad50 mutant strain, active compounds read high
Method in brief: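 Vehicle-normalised growth inhibition; rad50EPP+ yeast strain, altered in DNA damage repair, compound-treated.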

[4] = NCI Yeast Anticancer Drug Screen. Data for the mgt1 strain (AID 153); settings: S. cerevisiae mgt1 mutant growth inhibition, active compounds read high
Method in brief: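 Vehicle-normalized growth inhibition is determined in mgt1 yeast, a strain selected for a defined alteration in DNA repair or cell cycle control.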

[5] = NCI Yeast Anticancer Drug Screen. Data for the rad50 strain (AID 155);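 note: 0% = growth of vehicle-only cultures of the same strain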; settings: S. cerevisiae rad50 strain growth inhibition, active compounds read high
Method in brief: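 Growth of the mutant yeast was measured after compound exposure and referenced to vehicle-treated cultures.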

[6] = NCI Yeast Anticancer Drug Screen. Data for the mec2-1 strain (AID 157); settings: S. cerevisiae mec2-1 strain, active compounds read high
Method in brief: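 Mutant yeast (mec2-1) grown with compound; growth inhibition relative to vehicle control reported.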

[7] = NCI Yeast Anticancer Drug Screen. Data for the rad14 strain (AID 159);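 note: 0% = growth of vehicle-treated control cultures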; settings: S. cerevisiae rad14 strain growth inhibition, active compounds read high
Method in brief: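 Here, inhibition of yeast growth was measured after compound exposure, using a strain with a genetic defect in DNA damage repair and vehicle-treated cultures as the reference.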

[8] = NCI Yeast Anticancer Drug Screen. Data for the sgs1 mgt1 strain (AID 161);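 note: 0% = growth of cultures given vehicle only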; settings: S. cerevisiae sgs1 mgt1 strain, active compounds read high
Method in brief: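 Growth of a repair-deficient yeast mutant was monitored after compound treatment and expressed as inhibition relative to vehicle-treated cultures.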

[9] = NCI Yeast Anticancer Drug Screen. Data for the CLN2oe strain (AID 163);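 note: 0% = growth of vehicle-only control cultures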; settings: S. cerevisiae CLN2oe strain, active compounds read high
Method in brief: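 Compounds are applied to yeast harbouring a defined cell-cycle control change; reduced growth compared with vehicle-treated controls gives the value.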

[10] = NCI Yeast Anticancer Drug Screen. Data for the cln2 rad14 strain (AID 165);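 note: 0% = growth equal to vehicle treated cultures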; settings: S. cerevisiae cln2 rad14 strain, active compounds read high
Method in brief: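 Readout is yeast growth inhibition versus vehicle-treated controls, using a strain with cln2 and rad14 alterations exposed to compound.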

[11] = NCI Yeast Anticancer Drug Screen. Data for the bub3 strain (AID 167); settings: S. cerevisiae bub3 mutant strain, active compounds read high
Method in brief: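 Whole-cell yeast assay. The mutant strain was incubated with compounds, and growth inhibition was determined by comparison with vehicle-treated cells.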

[12] = NCI Yeast Anticancer Drug Screen. Data for the wt2 strain (AID 169);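 note: 0% = growth of vehicle-treated yeast cultures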; settings: S. cerevisiae wt2 strain growth inhibition, active compounds read high
Method in brief: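 Against vehicle-treated controls, the growth of yeast exposed to each compound was compared, and the inhibition was recorded.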

[13] = NCI Yeast Anticancer Drug Screen. Data for the mlh1 strain (AID 171);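 note: 0% = growth of vehicle-treated control cultures of the same strain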; settings: S. cerevisiae mlh1 strain growth inhibition, active compounds read high
Method in brief: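 Measured: yeast growth. Reference: vehicle-treated controls. Organism: strain with a defined alteration affecting DNA damage repair or cell cycle control, treated with compound.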

[14] = NCI Yeast Anticancer Drug Screen. Data for the sgs1 strain (AID 173);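 note: 0% = growth of vehicle-only control cultures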; settings: S. cerevisiae sgs1 mutant, active compounds read high
Method in brief: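 Each compound was added to cultures of the altered yeast strain. Growth was recorded, and inhibition was derived by comparison with vehicle controls.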

[15] = NCI Yeast Anticancer Drug Screen. Data for the mlh1 rad18 strain (AID 175); settings: S. cerevisiae mlh1 rad18 strain growth inhibition, active compounds read high
Method in brief: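 Genetically defined yeast (DNA repair-deficient) exposed to compounds; growth inhibition determined relative to vehicle.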

[16] = at 5.0 µM (retest, dose inferred, filed as 0.5)
[17] = at 50.0 µM (retest, dose inferred, filed as 5.0)

Measured: growth inhibition

O=C(O)C1C2CCC(C2)C1c1ccccc1 (stereo unspecified)
active: [11]; at 33.0 µM 77% | [11]; [17] 90% | [11]; at 50.0 µM 95% | [11]; at 100.0 µM 94%
inactive: [1]; at 1.2 µM -1% | [1]; at 3.7 µM -3% | [1]; at 11.0 µM -6% | [1]; at 33.0 µM -3% | [1]; at 100.0 µM 20% | [2]; at 1.2 µM -1% | [2]; at 3.7 µM -2% | [2]; at 11.0 µM -4% | [2]; at 33.0 µM -1% | [2]; at 100.0 µM 26% | [3]; at 1.2 µM -1% | [3]; at 3.7 µM -2% | [3]; at 11.0 µM -2% | [3]; at 33.0 µM -2% | [3]; at 100.0 µM -3% | [4]; at 1.2 µM -1% | [4]; at 3.7 µM -1% | [4]; at 11.0 µM -4% | [4]; at 33.0 µM -5% | [4]; at 100.0 µM 31% | [5]; at 1.2 µM -10% | [5]; at 3.7 µM -51% | [5]; [16] -2% | [5]; at 11.0 µM 2% | [5]; at 33.0 µM -3% | [5]; [17] 10% | [5]; at 50.0 µM 19.4% | [5]; at 100.0 µM 34% | [6]; at 1.2 µM -1% | [6]; at 3.7 µM -4% | [6]; [16] -8% | [6]; at 11.0 µM -7% | [6]; at 33.0 µM -1% | [6]; [17] 8% | [6]; at 50.0 µM 14.4% | [6]; at 100.0 µM 31% | [7]; at 1.2 µM 0% | [7]; at 3.7 µM 0% | [7]; at 11.0 µM -5% | [7]; at 33.0 µM -8% | [7]; at 100.0 µM 13% | [8]; [16] -2% | [8]; [17] 8% | [8]; at 50.0 µM 10.2% | [9]; at 1.2 µM -7% | [9]; at 3.7 µM -10% | [9]; at 11.0 µM -6% | [9]; at 33.0 µM -1% | [9]; at 100.0 µM 18% | [10]; [16] -6% | [10]; [17] 8% | [10]; at 50.0 µM 11% | [11]; at 1.2 µM -1% | [11]; at 3.7 µM 11% | [11]; [16] 29% | [11]; at 11.0 µM 36% | [12]; at 1.2 µM -1% | [12]; at 3.7 µM 7% | [12]; at 11.0 µM -3% | [12]; at 33.0 µM 0% | [12]; at 100.0 µM 37% | [13]; at 1.2 µM -2% | [13]; at 3.7 µM -2% | [13]; at 11.0 µM -1% | [13]; at 33.0 µM -2% | [13]; at 100.0 µM 31% | [14]; at 1.2 µM -2% | [14]; at 3.7 µM 0% | [14]; at 11.0 µM 3% | [14]; at 33.0 µM 15% | [14]; at 100.0 µM 66% | [15]; [16] -1% | [15]; [17] 6% | [15]; at 50.0 µM 20.1%

CC(=O)O/C(=C1\C[C@H]2[C@@H]3CC=C4C[C@@H](OC(C)=O)CC[C@]4(C)[C@H]3CC[C@]2(C)C1=O)C(F)(F)F
active: [5]; at 50.0 µM 76.1% | [6]; at 50.0 µM 80.5% | [8]; at 50.0 µM 77.8% | [10]; at 50.0 µM 94%
inactive: [1]; at 1.2 µM -2% | [1]; at 3.7 µM -1% | [1]; at 11.0 µM -5% | [1]; at 33.0 µM -3% | [1]; at 100.0 µM 0% | [2]; at 1.2 µM -1% | [2]; at 3.7 µM 1% | [2]; at 11.0 µM 2% | [2]; at 33.0 µM 0% | [2]; at 100.0 µM 4% | [3]; at 1.2 µM 1% | [3]; at 3.7 µM 6% | [3]; at 11.0 µM 5% | [3]; at 33.0 µM 3% | [3]; at 100.0 µM 1% | [4]; at 1.2 µM 1% | [4]; at 3.7 µM 0% | [4]; at 11.0 µM 1% | [4]; at 33.0 µM 1% | [4]; at 100.0 µM 3% | [5]; at 1.2 µM 3% | [5]; at 3.7 µM -1% | [5]; [16] 18% | [5]; at 11.0 µM 7% | [5]; at 33.0 µM 2% | [5]; [17] 18% | [5]; at 100.0 µM 0% | [6]; at 1.2 µM 2% | [6]; at 3.7 µM 4% | [6]; [16] 19% | [6]; at 11.0 µM 4% | [6]; at 33.0 µM 5% | [6]; [17] 3% | [6]; at 100.0 µM 14% | [7]; at 1.2 µM 1% | [7]; at 3.7 µM -4% | [7]; at 11.0 µM 0% | [7]; at 33.0 µM -7% | [7]; at 100.0 µM 22% | [8]; [16] 2% | [8]; [17] 18% | [9]; at 1.2 µM -140% | [9]; at 3.7 µM 4% | [9]; at 11.0 µM 2% | [9]; at 33.0 µM 1% | [9]; at 100.0 µM 6% | [10]; [16] 37% | [10]; [17] -1% | [11]; at 1.2 µM -1% | [11]; at 3.7 µM 1% | [11]; [16] -10% | [11]; at 11.0 µM 10% | [11]; at 33.0 µM 3% | [11]; [17] 13% | [11]; at 50.0 µM 61.7% | [11]; at 100.0 µM 6% | [12]; at 1.2 µM -1% | [12]; at 3.7 µM 0% | [12]; at 11.0 µM -2% | [12]; at 33.0 µM -1% | [12]; at 100.0 µM 2% | [13]; at 1.2 µM 4% | [13]; at 3.7 µM 4% | [13]; at 11.0 µM 3% | [13]; at 33.0 µM -20% | [13]; at 100.0 µM 11% | [14]; at 1.2 µM 2% | [14]; at 3.7 µM 3% | [14]; at 11.0 µM 4% | [14]; at 33.0 µM 3% | [14]; at 100.0 µM 2% | [15]; [16] 9% | [15]; [17] 9% | [15]; at 50.0 µM 63.5%

O=C(O)CCCc1cc(I)c(N(CCCl)CCCl)c(I)c1
inactive: [1]; at 1.2 µM -18% | [1]; at 3.7 µM -35% | [1]; at 11.0 µM -14% | [2]; at 1.2 µM -59% | [2]; at 3.7 µM -53% | [2]; at 11.0 µM -59% | [2]; at 33.0 µM 68% | [3]; at 1.2 µM -25% | [3]; at 3.7 µM -15% | [3]; at 11.0 µM -27% | [3]; at 33.0 µM -23% | [3]; at 100.0 µM -33% | [4]; at 1.2 µM -20% | [4]; at 3.7 µM -42% | [4]; at 11.0 µM -42% | [5]; at 1.2 µM -60% | [5]; at 3.7 µM -55% | [5]; [16] 41% | [5]; at 11.0 µM -35% | [5]; at 33.0 µM 45% | [5]; at 50.0 µM 37.9% | [6]; at 1.2 µM -77% | [6]; at 3.7 µM -73% | [6]; [16] 11% | [6]; at 11.0 µM -36% | [6]; at 33.0 µM 60% | [6]; at 50.0 µM 69.1% | [7]; at 1.2 µM -59% | [7]; at 3.7 µM -59% | [7]; at 11.0 µM -26% | [7]; at 33.0 µM 37% | [8]; [16] 50% | [8]; at 50.0 µM 46.2% | [9]; at 1.2 µM -13% | [9]; at 3.7 µM -23% | [9]; at 11.0 µM -13% | [10]; [16] 45% | [10]; at 50.0 µM 53.5% | [11]; at 1.2 µM -58% | [11]; at 3.7 µM -37% | [11]; [16] 51% | [11]; at 11.0 µM -60% | [11]; at 50.0 µM 48%
active: [1]; at 33.0 µM 75% | [1]; at 100.0 µM 96% | [2]; at 100.0 µM 98% | [4]; at 33.0 µM 80% | [4]; at 100.0 µM 97% | [5]; [17] 98% | [5]; at 100.0 µM 94% | [6]; [17] 99% | [6]; at 100.0 µM 95% | [7]; at 100.0 µM 95% | [8]; [17] 99% | [9]; at 33.0 µM 87% | [9]; at 100.0 µM 97% | [10]; [17] 98% | [11]; at 33.0 µM 73% | [11]; [17] 97% | [11]; at 100.0 µM 94%
